Shown are actives, neighbours in structure and some others; about 2.4% of the full set was active somewhere.
D2 antagonist = antagonizes the human D2 dopamine receptor; P14416; HEK293 TREx D2 cells, calcium flux, dopamine EC80; inhibition, % at 10 µM; 340,000 tested, 2% active; AID 485344; in the data active means inhibition above about 30%; inactive means below that, where a call was filed; further: 0% is about no effect
Target sequence (P14416 whole entry, looked up): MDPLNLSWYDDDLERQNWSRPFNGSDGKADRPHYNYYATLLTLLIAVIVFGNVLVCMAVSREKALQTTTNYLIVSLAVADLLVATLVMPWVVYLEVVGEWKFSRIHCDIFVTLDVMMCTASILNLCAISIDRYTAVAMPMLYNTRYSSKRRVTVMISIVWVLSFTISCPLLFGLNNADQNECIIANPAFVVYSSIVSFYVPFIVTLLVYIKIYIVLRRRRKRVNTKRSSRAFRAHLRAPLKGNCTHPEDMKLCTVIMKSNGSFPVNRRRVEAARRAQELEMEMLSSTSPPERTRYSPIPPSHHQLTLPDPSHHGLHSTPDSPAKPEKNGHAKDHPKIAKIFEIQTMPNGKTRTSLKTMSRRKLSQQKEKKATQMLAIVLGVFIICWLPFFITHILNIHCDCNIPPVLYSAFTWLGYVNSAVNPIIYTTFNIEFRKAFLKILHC
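HEK293 T-REx D2 cells, tet-induced, calcium dye no-wash. Cpd pintool add, 180 s kinetic, then EC80 DA, 180 s kinetic. Ca flux read.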
D2 ag-1 = agonists of human D2 dopamine receptor | HEK293 T-REx D2 cells, calcium flux agonist mode | activation, % at 2 µM | 340,000 tested, 0.53% active | AID 485358;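 active means activation over 3 SD above normal in the single-dose calcium agonist read, cut at about 30% in these data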; further: 0% is about no effect
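Tetracycline-induced HEK293 T-REx cells with force-coupled D2 receptor, plated overnight at 30 C, loaded with no-wash calcium dye. After a 10 s baseline, compound was pin-added and calcium flux read kinetically for 180 s; calcium rises flagged agonists.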
D2 PAM-1 = human D2 receptor positive allosteric modulation; P14416; DiscoveRx D2 beta-arrestin cells, luminescence, 90 min; 100% = 57 uM dopamine signal; potentiation, % (concentration not given with the values); 360,000 tested, 0.23% active; in the data active means potentiation above about 50%
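D2 cells co-treated with compound plus 50 nM dopamine (EC20) for 90 min at 37 deg C to detect potentiation. Beta-arrestin recruitment was read as enzyme-fragment luminescence after 1 h at ambient temperature. Full response was set by 57 uM dopamine.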
D2 ag-2 = agonists of human D2 dopamine receptor (beta-arrestin); P14416; 360,000 tested, 0.084% active; activation, % (test concentration not listed); DiscoveRx PathHunter D2 beta-arrestin, luminescence, 90 min; 100% = 57 uM dopamine signal; in the data active means activation above about 40%
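Agonist mode: compounds alone added to overnight-plated D2 PathHunter cells for 90 min at 37 C, with 57 uM final dopamine (EC100) defining full response. Beta-arrestin recruitment detected by chemiluminescent reagent, read after 1 h at ambient temperature.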
D2 PAM-2 = positively modulates the human D2 dopamine receptor allosterically; P14416; HEK293 T-REx D2, calcium flux, EC20 dopamine potentiation; AID 485347; 340,000 tested, 0.34% active; potentiation, % at 10 µM;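 active means potentiation over 3 SD above the plate norm, cut at about 30% in these data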; further: 0% is about no effect
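Cells plated with tetracycline inducer and held overnight at 30 C; calcium dye loaded 30–90 min at room temperature; baseline taken, compound added and read 180 s; EC20 dopamine then added and read 180 s.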
* hit, by the source's call; ? = inconclusive; / = no result shown.

SMILES | D2 antagonist | D2 ag-1 | D2 PAM-1 | D2 ag-2 | D2 PAM-2
Cc1cccc(Cn2cccc(C(=O)Nc3nnc(C)s3)c2=O)c1 | / | -1 | / | / | 3
CCc1ccc(OCC(=O)N2CCN(CCc3ccncc3)CC2)cc1 | / | / | / | / | 19
C1=C(c2c[nH]c3ccccc23)CCNC1 | 42* | 2 | / | / | -16
CN1CCN(c2ccc([N+](=O)[O-])c(N)c2)CC1 | -1 | 0 | -19 | -5 | -10
COc1ccccc1N1CCN(Cc2ccccc2Cl)CC1 | 79* | 4 | -14 | -2 | -21
Nc1c(C(=O)Nc2ccc(Cl)c(C(F)(F)F)c2)sc2nc3c(cc12)N1CCC3CC1 | / | 0 | / | / | -2
CN1C(=O)N(C)C(=O)C2(Cc3ccccc3N3CCCC32)C1=O (stereo not drawn) | -11 | 1 | -3 | 0 | -5
CNCCc1c[nH]c2ccc(O)cc12 | / | / | ? | 55* | /
CCCCCCCCCOc1ccc2[nH]cc(CCN)c2c1 | 13 | 2 | / | / | -18
CN1CC(C(=O)c2ccccc2)C(c2ccccc2)C1 (stereo not drawn) | 35* | 1 | -14 | 3 | -29
COc1ccc(N2CCN(CCc3ccncc3)CC2)cc1 | -22 | 3 | -14 | -1 | /
CCOc1ccc2nc(NC(=O)c3cccn(Cc4ccc(Cl)cc4)c3=O)sc2c1 | / | / | / | / | 14
COc1ccc2[nH]cc(CCN)c2c1 | -4 | 34* | -48 | 5 | -4
COc1ccc(C(=O)N2CCCC2=O)cc1 | 40* | 1 | -6 | -4 | 5
Cc1ccsc1C(=O)C1CCCN(Cc2c(C)nn(C(C)C)c2C)C1 (stereo not drawn) | 57* | -1 | -12 | -2 | -18
Nc1c(C(=O)Nc2ccc(Br)cc2F)sc2nc3c(cc12)N1CCC3CC1 | / | -1 | / | / | -2
O=C(Nc1ccc(OC(F)(F)F)cc1)c1cccn(Cc2ccccc2Cl)c1=O | / | 4 | / | / | -1
C/C=C(\C)C(=O)OC1C(C)=C2C(C1OC(=O)CCCCC)C(C)(OC(C)=O)CC(OC(=O)CCC)C1(O)C2OC(=O)C1(C)O (stereo not drawn) | 36* | 66* | / | / | -12
NCCc1c[nH]c2ccc(C(N)=O)cc12 | 11 | 3 | -1 | -6 | -8
COC(=O)C1=CCCN(C)C1 | -7 | 31* | 2 | 1 | -12
CN1CCc2c([nH]c3ccccc23)C1 | 51* | 0 | -105 | -4 | -25
CCCCN(Cc1ccccc1)C1CCN(CCc2ccccc2)CC1 | 56* | -1 | -11 | -5 | -21
O=S1(=O)N(CCN2CC=C(c3c[nH]c4cc(F)ccc34)CC2)c2cccc3c2N1CCC3 | 64* | 2 | -20 | 12 | -25
Cn1c(=O)n(C)c2cc(CNCCc3ccccc3F)ccc21 | / | 2 | / | / | -8
CN1/C(=C\C=C2C(=O)NC(=S)NC2=O)C(C)(C)c2ccccc21 | 31* | 128* | 7 | -2 | 7
SMILES | D2 antagonist | D2 ag-1 | D2 PAM-1 | D2 ag-2 | D2 PAM-2
Cc1ccc(C(C)C)c(OCC#CCN2CCCC2)c1 | 35* | -1 | 61* | 4 | -26
CCN(CC)CCCOC(=O)C(OC(C)C)(c1ccccc1)c1ccccc1 | 57* | -1 | -17 | -2 | -25
CN1CCN(c2c[nH]c(=O)[nH]c2=O)CC1 | 36* | 1 | 8 | -1 | 13
O=C1C=C(N2CC2)c2ccccc2C1=O | / | / | 4 | 51* | /
COc1ccccc1OCC#CCN1CCCC(C)C1 (stereo not drawn) | 57* | 0 | 4 | -5 | -38
Cc1cccc(OCC(=O)N2CCN(Cc3cc(=O)n4nc(-c5ccccc5Cl)sc4n3)CC2)c1 | / | 0 | / | / | 9
CCN1C(=O)NC(=O)/C(=C/c2cc(C)n(-c3sc(C)c(C)c3C#N)c2C)C1=O | -24 | -2 | 11 | 0 | 44*
COc1ccc(NC(=O)CN2C(=O)CN=C(c3ccccc3)c3ccccc32)c(OC)c1 | / | 1 | / | / | -9
CC1CN=C(NCc2ccc(F)cc2)S1 (stereo not drawn) | 4 | 37* | -5 | -2 | -7
COC(=O)c1ccc(CN2CCN(Cc3ccccc3)CC2)cc1 | -5 | 0 | -12 | -1 | -19
CC1(C)OC(c2ccccc2)=C/C(=C/C=C2C(=O)NC(=S)NC2=O)O1 | 63* | 9 | 4 | 9 | 1

Bioassay records as filed in PubChem.
